Test results published in PubChem BioAssay (NCATS).
Results filed as inconclusive are left out. The source holds several records for some structures; these can differ, active in one and inactive in another. Activity calls are given as the source filed them. Unless noted, calls follow the shape of the dose curve; as a rule, active = well fitted curve in the direction sought with a large enough effect; inconclusive = small, poorly fitted or top-dose-only effect, or another doubt; inactive = no such curve, though single readings can be large; an effect the other way counts as inactive or inconclusive.

target: Luciferin 4-monooxygenase (Photinus pyralis) (UniProt P08659); assay: Biochemical firefly luciferase enzyme assay for NPC (AID 624030);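 also: purified P. pyralis luciferase at 10 nM with luciferin and ATP substrate; 0% = DMSO and -100% = full luciferase inhibition by PTC124 control; nearly all actives have a fitted effect of over 70% in size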; settings: purified P. pyralis luciferase, luminescence, 5 min; series mostly up to 58.6 µM; activity change, negative = inhibition: at the top concentration
Sequence (P08659 whole entry, looked up): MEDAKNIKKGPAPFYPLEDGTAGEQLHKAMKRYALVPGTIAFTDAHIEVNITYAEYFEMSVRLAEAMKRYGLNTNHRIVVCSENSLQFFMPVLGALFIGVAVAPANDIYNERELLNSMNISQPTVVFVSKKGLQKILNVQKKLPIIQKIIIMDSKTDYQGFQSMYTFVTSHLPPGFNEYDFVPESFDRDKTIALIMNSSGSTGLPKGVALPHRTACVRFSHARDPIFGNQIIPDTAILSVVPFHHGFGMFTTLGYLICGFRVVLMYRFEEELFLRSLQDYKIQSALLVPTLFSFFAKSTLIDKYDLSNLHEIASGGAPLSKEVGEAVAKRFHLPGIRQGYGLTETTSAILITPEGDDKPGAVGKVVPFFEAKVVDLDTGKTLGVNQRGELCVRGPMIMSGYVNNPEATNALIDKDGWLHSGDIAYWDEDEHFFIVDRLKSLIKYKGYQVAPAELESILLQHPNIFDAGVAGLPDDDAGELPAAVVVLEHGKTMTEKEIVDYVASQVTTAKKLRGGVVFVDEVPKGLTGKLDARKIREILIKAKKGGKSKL
Outline: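 Counter-screen for direct inhibition of the luciferase enzyme by approved-drug library compounds, run at 10 nM enzyme in 50 mM Tris acetate (final). Luminescence was read within 5 min of enzyme-buffer addition and normalized to PTC124 versus DMSO (0%).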

| SMILES | Potency | activity change, negative = inhibition |
| --- | --- | --- |
| NC(=O)NNc1ccccc1 | inactive |  |
| CN(C)CCCN1c2ccccc2CCc2ccccc21 |  | 9.97% (inactive) |
| c1ccc(CN(CC2=NCCN2)c2ccccc2)cc1 |  | 7.31% (inactive) |
| CNCCC(Oc1ccc(C(F)(F)F)cc1)c1ccccc1 (configuration not stated) |  | 11.3% (inactive) |
| CC(C)(C(=O)O)c1ccc(C(O)CCCN2CCC(C(O)(c3ccccc3)c3ccccc3)CC2)cc1 (configuration not stated) |  | 2.95% (inactive) |
| CN(C)CCC=C1c2ccccc2CCc2ccccc21 |  | 9.54% (inactive) |
| CCCCN(CCCC)CC(O)c1cc(Cl)cc2c1-c1ccc(Cl)cc1/C2=C/c1ccc(Cl)cc1 (configuration not stated) |  | 9.08% (inactive) |
| CCN(CC)CCOC(=O)C1(C2CCCCC2)CCCCC1 |  | 2.25% (inactive) |
| CSc1ccc2c(c1)N(CCC1CCCCN1C)c1ccccc1S2 (configuration not stated) |  | 18.9% (inactive) |
| O=C(O)Cc1sc(-c2ccccc2)nc1-c1ccc(Cl)cc1 |  | -13.8% (inactive) |
| CCCCN(CCCC)CCCOC(=O)c1ccc(N)cc1 |  | 1.51% [at 24.9 µM] (inactive) |
| CC(C)c1c(C(=O)Nc2ccccc2)c(-c2ccccc2)c(-c2ccc(F)cc2)n1CC[C@@H](O)C[C@@H](O)CC(=O)O |  | -2.35% (inactive) |
| CCOc1nc2cccc(C(=O)O)c2n1Cc1ccc(-c2ccccc2-c2nn[nH]n2)cc1 |  | 7.69% (inactive) |

tested on: not listed separately; assay: S16 Schwann cell viability assay (CellTiter-Glo assay) (AID 624031); settings: S16 rat Schwann cells viability, 24 h; series mostly up to 57.5 µM; activity change, negative = cytotoxicity: at the top concentration; also: nearly all actives have a fitted effect of over 70% in size; also: potency is read from the fitted curve at half-maximal effect;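 as to activity change, negative = cytotoxicity: native untransfected S16 rat Schwann cells; cellular ATP luminescence as a viability measure; plate controls were DMSO-treated cells for no effect and cell-free wells for full effect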
Outline: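 Parental S16 cells, 24 h compound, 37 °C. ATP-luminescence viability; DMSO = 0% activity, empty wells as reference; curves classified by fit quality and efficacy.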

| SMILES | activity change, negative = cytotoxicity | Potency |
| --- | --- | --- |
| Cc1ccc(C(C)C)cc2c(C)ccc1-2 | 0.781% (inactive) |  |
| NC(=O)NNc1ccccc1 |  | inactive |
| NC1CCN(c2cccc(Cl)n2)CC1 | 5.55% (inactive) |  |
| CN(C)CCCN1c2ccccc2CCc2ccccc21 | -21.4% (inactive) |  |
| CCCn1cnc2c1c(=O)n(CCCCC(C)=O)c(=O)n2C | -2.41% (inactive) |  |
| CCCCN(CCCC)CC(O)c1cc(Cl)cc2c1-c1ccc(Cl)cc1/C2=C/c1ccc(Cl)cc1 (configuration not stated) |  | 28.7 µM (active) |
| CSc1ccc2c(c1)N(CCC1CCCCN1C)c1ccccc1S2 (configuration not stated) |  | 32.2 µM (active) |
| CCCCN(CCCC)CCCOC(=O)c1ccc(N)cc1 | 10.1% [at 25.7 µM] (inactive) |  |
| Nc1ncnc2c1ncn2[C@@H]1O[C@H](CO)[C@@H](O)[C@H]1O | 11.9% (inactive) |  |
| CC(C)c1c(C(=O)Nc2ccccc2)c(-c2ccccc2)c(-c2ccc(F)cc2)n1CC[C@@H](O)C[C@@H](O)CC(=O)O | 3.93% (inactive) |  |
| CC(C)(C)C(=O)C(Oc1ccc(Cl)cc1)n1ccnc1 (configuration not stated) | 2.89% (inactive) |  |
| CCOc1nc2cccc(C(=O)O)c2n1Cc1ccc(-c2ccccc2-c2nn[nH]n2)cc1 | 5.04% (inactive) |  |
| OCc1cc(C(O)CNCCCCCCOCCCCc2ccccc2)ccc1O (configuration not stated) |  | 20.3 µM (active) |
| CCN(CC)CCNC(=O)c1cc(Cl)c(N)cc1OC | -1.45% (inactive) |  |

tested on: not listed separately; assay: S16 Schwann cell PMP22 intronic element firefly luciferase assay (AID 624032); settings: S16 rat Schwann cells, PMP22 element FLuc, 24 h; series mostly up to 57.5 µM; activity change, negative = inhibition: at the top concentration; also: nearly all actives have a fitted effect of over 30% in size; also: potency is read from the fitted curve at half-maximal effect;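 as to activity change, negative = inhibition: plate controls were DMSO for no effect and PTC124 positive control mean for full effect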
Outline: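 Rat S16 Schwann cells stably carrying a PMP22 intronic element-driven Fluc reporter were seeded overnight, then exposed to compounds for 24 h at 37 °C. Luminescence was normalized to PTC124 (positive control) and DMSO (0% activity).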

| SMILES | activity change, negative = inhibition | Potency |
| --- | --- | --- |
| Cc1ccc(C(C)C)cc2c(C)ccc1-2 | -13.2% (inactive) |  |
| O=c1[nH]c(=O)c2[nH]c(=O)[nH]c2[nH]1 | -0.828% (inactive) |  |
| COc1cc(C)c(Cc2cnc(N)nc2N)cc1OC | 0.102% (inactive) |  |
| CSc1ccc2c(c1)N(CCC1CCCCN1C)c1ccccc1S2 (configuration not stated) |  | 28.7 µM (active) |
| OCCN1CCN(CCCN2c3ccccc3Sc3ccc(Cl)cc32)CC1 | 1.38% [at 25.7 µM] (inactive) |  |
| CCCCN(CCCC)CCCOC(=O)c1ccc(N)cc1 | -15.5% [at 25.7 µM] (inactive) |  |
| Nc1ncnc2c1ncn2[C@@H]1O[C@H](CO)[C@@H](O)[C@H]1O | -5.88% (inactive) |  |
| CNCCCC1c2ccccc2C=Cc2ccccc21 |  | 12.3 µM (active) |

tested on: not listed separately; assay: S16 Schwann cell PMP22 intronic element beta-lactamase assay (AID 624044; calls by dose curve;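 also: 0% = DMSO and -100% = potassium clavulanate positive control; nearly all actives have a fitted effect of over 15% in size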); settings: S16 rat Schwann cells, PMP22 element beta-lactamase FRET, 24 h; series mostly up to 38.3 µM; ratio activity, negative = inhibition: at the top concentration
Outline: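 Beta-lactamase reporter under a PMP22 intronic regulatory element in stable S16 rat Schwann cells; 24 h compound exposure. 460 nm blue signal normalized between DMSO (0%) and potassium clavulanate, with 535 nm FRET tracking viability; curves classed by r2 and response.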

| SMILES | ratio activity, negative = inhibition | Potency |
| --- | --- | --- |
| Cc1ccc(C(C)C)cc2c(C)ccc1-2 | 8.75% (inactive) |  |
| NC(=O)NNc1ccccc1 |  | inactive |
| CNCCC(Oc1ccc(C(F)(F)F)cc1)c1ccccc1 (configuration not stated) | -18.2% (inactive) |  |
| CSc1ccc2c(c1)N(CCC1CCCCN1C)c1ccccc1S2 (configuration not stated) | -2.59% (inactive) |  |
| OCCN1CCN(CCCN2c3ccccc3Sc3ccc(Cl)cc32)CC1 | -16% [at 17.1 µM] (inactive) |  |
| CCN(CC)CCNC(=O)c1c(C)[nH]c(/C=C2\C(=O)Nc3ccc(F)cc32)c1C | -42% (inactive) |  |
| COc1ccc2[nH]c(S(=O)Cc3ncc(C)c(OC)c3C)nc2n1 (configuration not stated) | -4.59% (inactive) |  |
| CC(C)(C)C(=O)C(Oc1ccc(Cl)cc1)n1ccnc1 (configuration not stated) | -11.5% (inactive) |  |
| OCc1cc(C(O)CNCCCCCCOCCCCc2ccccc2)ccc1O (configuration not stated) | -30.5% (inactive) |  |
| CCN(CC)CCNC(=O)c1cc(Cl)c(N)cc1OC | 0.615% (inactive) |  |

target: Glutaminase kidney isoform, mitochondrial (Homo sapiens) (UniProt O94925); assay: qHTS for Inhibitors of Glutaminase (GLS): LOPAC Validation (AID 624146); settings: glutaminase enzyme activity inhibition; series mostly up to 46.1 µM; activity change, negative = inhibition: at the top concentration; also: nearly all actives have a fitted effect of over 60% in size; also: potency is read from the fitted curve at half-maximal effect;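 as to activity change, negative = inhibition: glutamate product detected by oxidase and peroxidase coupled Amplex red fluorescence gain; % is scaled to controls: 0 for no effect and ±100 for the full control effect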
Sequence (O94925 whole entry, looked up, canonical isoform): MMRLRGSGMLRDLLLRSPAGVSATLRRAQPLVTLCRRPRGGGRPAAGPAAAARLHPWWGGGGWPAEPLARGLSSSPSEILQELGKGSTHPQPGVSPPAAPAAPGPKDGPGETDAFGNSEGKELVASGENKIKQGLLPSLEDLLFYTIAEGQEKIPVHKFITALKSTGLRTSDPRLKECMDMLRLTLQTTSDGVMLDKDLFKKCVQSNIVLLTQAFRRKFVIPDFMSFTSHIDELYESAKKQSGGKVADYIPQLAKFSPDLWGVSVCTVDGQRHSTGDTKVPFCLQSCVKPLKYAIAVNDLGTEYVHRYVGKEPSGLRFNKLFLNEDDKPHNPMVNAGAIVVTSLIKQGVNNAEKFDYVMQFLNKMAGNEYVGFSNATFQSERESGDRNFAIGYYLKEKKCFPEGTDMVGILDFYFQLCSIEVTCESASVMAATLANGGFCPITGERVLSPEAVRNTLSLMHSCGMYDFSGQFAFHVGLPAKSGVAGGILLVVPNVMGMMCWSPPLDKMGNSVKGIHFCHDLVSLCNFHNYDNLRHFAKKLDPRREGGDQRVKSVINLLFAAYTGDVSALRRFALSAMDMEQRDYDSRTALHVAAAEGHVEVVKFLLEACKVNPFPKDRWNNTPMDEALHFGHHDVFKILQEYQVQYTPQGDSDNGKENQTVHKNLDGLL
Outline: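 hKGA; 45 mM KH2PO4 pH 8.2 + 0.02% Tween-20; cpd via pin tool; 1 mM Gln soln; GluOx/HRP/Amplex Red; RT 30 min; fluor. t0 & final.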

| SMILES | Potency | activity change, negative = inhibition |
| --- | --- | --- |
| CC(C)(C)c1onc(OCP(=O)(O)O)c1CC(N)C(=O)O (configuration not stated) | inactive |  |
| CCN(CC)C(C)CN1c2ccccc2Sc2ccccc21 (configuration not stated) | 11.2 µM (active) |  |
| N=c1c[n+](N2CCOCC2)[n-]o1 |  | 128% (inactive) |
| NC1CCN(c2cccc(Cl)n2)CC1 |  | -7.64% (inactive) |
| CC(CN(C)C)CN1c2ccccc2CCc2ccccc21 (configuration not stated) |  | -8.6% (inactive) |
| CN(C)CCCN1c2ccccc2CCc2ccccc21 |  | -9.36% (inactive) |
| CNCCC(Oc1ccc(C(F)(F)F)cc1)c1ccccc1 (configuration not stated) |  | 3.68% (inactive) |
| CN(C)CC[C@@H](c1ccc(Cl)cc1)c1ccccn1 |  | -18.9% (inactive) |
| NC(N)=NCCC[C@H](N)C(=O)O |  | 94.4% (inactive) |
| CC(C)(C(=O)O)c1ccc(C(O)CCCN2CCC(C(O)(c3ccccc3)c3ccccc3)CC2)cc1 (configuration not stated) |  | -8.5% (inactive) |
| CCCn1cnc2c1c(=O)n(CCCCC(C)=O)c(=O)n2C |  | -10.5% (inactive) |
| CCN(CC)CCCC(C)Nc1c2ccc(Cl)cc2nc2ccc(OC)cc12 (configuration not stated) |  | -21.2% (inactive) |
| CCN(CC)CCOC(=O)C1(C2CCCCC2)CCCCC1 |  | -15.2% (inactive) |
| CC(C)(C)[C@]1(O)CCN2C[C@H]3c4ccccc4CCc4cccc(c43)[C@@H]2C1 | inactive |  |
| CNCC(O)c1ccc(O)c(O)c1 (configuration not stated) |  | 97.4% (inactive) |
| CC(C)NC[C@H](O)c1ccc(O)c(O)c1 | 5.01 µM (active) and inactive |  |
| O=C1N=C(O)CN1/N=C/c1ccc(-c2ccc([N+](=O)[O-])cc2)o1 |  | -11.6% (inactive) |
| Nc1ncnc2c1ncn2[C@@H]1O[C@H](CO)[C@@H](O)[C@H]1O |  | -4.9% (inactive) |
| CNCCCC1c2ccccc2C=Cc2ccccc21 |  | -8.39% (inactive) |
| OCc1cc(C(O)CNCCCCCCOCCCCc2ccccc2)ccc1O (configuration not stated) |  | -9.06% (inactive) |
| CCN(CC)CCNC(=O)c1cc(Cl)c(N)cc1OC |  | -0.591% (inactive) |
| CC[C@H]1CN2CCc3cc(OC)c(OC)cc3[C@@H]2C[C@@H]1C[C@H]1NCCc2cc(OC)c(OC)cc21 |  | 5.45% (inactive) |
